Data: PubChem BioAssay (EPA / NIEHS)
Records with an inconclusive call do not appear. Active and inactive are the calls of the source. How the source made its calls: active means hit-call score of the fitted dose curve at least 0.9, where 1 is the maximum; inconclusive means response in the unintended direction; inactive means score below 0.9.

Experiments:
[1] = target: human Vascular Endothelial Growth Factor Receptor 3 (VEGFR3), FLT4 (gene 2324) (UniProt P35916); experiment: NVS_ENZ_hVEGFR3: NovaScreen (NVS) Enzymatic Assay for human Vascular Endothelial Growth Factor Receptor 3 (VEGFR3) (AID 2283229)
Procedure, shortened: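 Chemicals first run in duplicate at 25 uM, with actives re-tested in concentration series to a top of 50 uM. Recombinant VEGFR3 activity measured after 1 h via fluorescence with mobility-shift product separation; inhibition fitted relative to DMSO.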

[2] = target: human Vascular Endothelial Growth Factor Receptor 2 (VEGFR2), KDR (gene 3791) (UniProt P35968); experiment: NVS_ENZ_hVEGFR2: NovaScreen (NVS) Enzymatic Assay for human Vascular Endothelial Growth Factor Receptor 2 (VEGFR2) (AID 2283230)
Procedure, shortened: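 Cell-free recombinant VEGFR2 kinase, fluorescent substrate with electrophoretic mobility-shift separation; read 1 h after dosing. Screened at 25 uM in duplicate, hits to concentration-response up to 50 uM; loss-of-signal versus DMSO.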

[3] = target: sheep Cyclooxygenase-2 (Cox2), PTGS2 (gene 443460) (UniProt P79208); experiment: NVS_ENZ_oCOX2: NovaScreen (NVS) Enzymatic Assay for sheep Cyclooxygenase-2 (Cox2) (AID 2283231)
Procedure, shortened: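 Enzyme from ovine placenta, cell-free; colorimetric absorbance read 0.66 hour after dosing, loss of signal vs DMSO. Screened in duplicate at 25 uM, then concentration-response up to 50 uM.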

[4] = target: Adenosine receptor A1 (Bos taurus) (UniProt P28190); experiment: NVS_GPCR_bAdoR_NonSelective: NovaScreen (NVS) G Protein-Coupled Receptor Assay for bovine Adenosine Receptor (AdoR), Non-selective Binding (AID 2283244)
Procedure, shortened: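 Cell-free binding with membranes from bovine striatum: radioligand displaced by test chemical, read after 1 h by filtration and scintillation. Single-point 25 uM duplicate primary, 50 uM top concentration in follow-up curves, DMSO baseline.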

[5] = target: guinea pig Leukotriene D4 Receptor (LTD4), CYSLTR1 (gene 100135514) (UniProt Q2NNR5); experiment: NVS_GPCR_gLTD4: NovaScreen (NVS) G Protein-Coupled Receptor Assay for guinea pig Leukotriene D4 Receptor (LTD4) (AID 2283248)
Procedure, shortened: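 Guinea pig lung membrane preparation; bound radioligand measured by filter scintillation after 1 h, loss of signal versus DMSO marking displacement. Compounds tested at 25 uM in duplicate, hits retested to max 50 uM.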

[6] = target: guinea pig Opioid, Kappa 1 Receptor (OpiateK), OPRK1 (gene 100135587) (UniProt P41144); experiment: NVS_GPCR_gOpiateK: NovaScreen (NVS) G Protein-Coupled Receptor Assay for guinea pig Opioid, Kappa 1 Receptor (OpiateK) (AID 2283252);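 further: radioligand displacement from kappa opioid receptor in guinea pig cerebellar membranes; active means reduced radioligand binding relative to DMSO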
Procedure, shortened: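 Cell-free tissue prep: guinea pig cerebellar membranes, radioligand displacement, 2 h incubation. Readout: filtration plus scintillation counting. Primary single-point 25 uM duplicate; actives retested in concentration series; DMSO negative control.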

[7] = target: human Serotonin, 5-Hydroxytryptamine Receptor 6 (5HT6), HTR6 (gene 3362) (UniProt P50406); experiment: NVS_GPCR_h5HT6: NovaScreen (NVS) G Protein-Coupled Receptor Assay for human Serotonin, 5-Hydroxytryptamine Receptor 6 (5HT6) (AID 2283253)
Procedure, shortened: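 Filter scintillation counting of radioligand displacement from HEK293-expressed 5HT6, 1 hour post-dose, with loss of signal relative to DMSO. Single 25 uM duplicates first, with concentration series for confirmation.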

[8] = target: human Serotonin, 5-Hydroxytryptamine Receptor 7 (5HT7), HTR7 (gene 3363) (UniProt P34969); experiment: NVS_GPCR_h5HT7: NovaScreen (NVS) G Protein-Coupled Receptor Assay for human Serotonin, 5-Hydroxytryptamine Receptor 7 (5HT7) (AID 2283255);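 further: hits reduce specific radioligand binding relative to DMSO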
Procedure, shortened: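 Filter-bound radioactivity counted after 1 h, with loss of specific radioligand binding fitted against DMSO. Membrane protein came from CHO cells expressing human 5HT7. Chemicals were tested first at 25 uM in duplicate, then in concentration series if active.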

[9] = NVS_GPCR_bNPY_NonSelective: NovaScreen (NVS) G Protein-Coupled Receptor Assay for bovine Neuropeptide Y (NPY) Receptor, Non-selective Binding (AID 2283245)
Procedure, shortened: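 Displacement of radioligand from bovine hippocampal membrane receptors, read by filtration and scintillation counting after 1 hour. Concentration-response to a top of 50 uM followed a 25 uM duplicate primary screen. Loss of signal versus DMSO.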

[10] = target: human Serotonin, 5-Hydroxytryptamine Receptor 5A (5HT5A), HTR5A (gene 3361) (UniProt P47898); experiment: NVS_GPCR_h5HT5A: NovaScreen (NVS) G Protein-Coupled Receptor Assay for human Serotonin, 5-Hydroxytryptamine Receptor 5A (5HT5A) (AID 2283251)
Procedure, shortened: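 Membranes from HEK293 cells, radioligand binding read by filtration and scintillation after 1 h. Single-concentration duplicate testing at 25 uM, then concentration-response for actives; positive-direction fitting relative to DMSO.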

[11] = target: bovine Dopamine Receptor (DR), Non-selective Binding, DRD1 (gene 281125) (UniProt Q95136); experiment: NVS_GPCR_bDR_NonSelective: NovaScreen (NVS) G Protein-Coupled Receptor Assay for bovine Dopamine Receptor (DR), Non-selective Binding (AID 2283241)
Procedure, shortened: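 Filter-based radioligand binding with bovine striatal membrane, incubated 1 h; DMSO as negative baseline. Initial duplicate single-point test at 25 uM preceded concentration series for actives.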

[12] = target: rat Constitutive Nitric Oxide Synthase (CNOS), Nos1 (gene 24598) (UniProt P29476); experiment: NVS_ENZ_rCNOS: NovaScreen (NVS) Enzymatic Assay for rat Constitutive Nitric Oxide Synthase (CNOS) (AID 2283236)
Procedure, shortened: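 Single 25 uM duplicate screen, then concentration series to 50 uM for chemicals meeting threshold. Rat brain membrane-derived CNOS activity detected radiometrically by filtration and scintillation counting, 1 h after compound addition; DMSO as baseline.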

[13] = target: sheep Cyclooxygenase-1 (Cox1), PTGS1 (gene 443551) (UniProt P05979); experiment: NVS_ENZ_oCOX1: NovaScreen (NVS) Enzymatic Assay for sheep Cyclooxygenase-1 (Cox1) (AID 2283239);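 further: actives reduce cyclooxygenase activity so potencies are for inhibitors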
Procedure, shortened: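 Colorimetric enzyme readout using sheep seminal-vesicle cyclooxygenase-1, measured 0.66 h post-dosing. Single-concentration duplicates at 25 uM first, then concentration series for actives, with DMSO as baseline and plate controls.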

[14] = tested on: guinea pig Leukotriene B4 Receptor (LTB4), gene 100379538; experiment: NVS_GPCR_gLTB4: NovaScreen (NVS) G Protein-Coupled Receptor Assay for guinea pig Leukotriene B4 Receptor (LTB4) (AID 2283247)
Procedure, shortened: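 Membranes from guinea pig spleen incubated 2 h with radioligand and compound; bound counts measured by filtration and scintillation. Screened first at 25 uM in duplicate, then actives titrated to a 50 uM top concentration relative to DMSO.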

[15] = tested on: guinea pig Muscarinic, Peripheral (Mperiperal) Receptor, Non-selective Binding, gene 100379235; experiment: NVS_GPCR_gMPeripheral_NonSelective: NovaScreen (NVS) G Protein-Coupled Receptor Assay for guinea pig Muscarinic, Peripheral (Mperiperal) Receptor, Non-selective Binding (AID 2283250)
Procedure, shortened: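 Screened in duplicate at 25 uM, hits retested in concentration series to 50 uM max, using bladder membrane radioligand displacement from guinea pig. Filtration and scintillation counting 1 h post-dose, fitted relative to DMSO.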

[16] = target: human Adenosine A2a Receptor (AdoRA2a), ADORA2A (gene 135) (UniProt P29274); experiment: NVS_GPCR_hAdoRA2a: NovaScreen (NVS) G Protein-Coupled Receptor Assay for human Adenosine A2a Receptor (AdoRA2a) (AID 2283256)
Procedure, shortened: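 Compounds screened in duplicate at 25 uM, with actives followed up in concentration series, for displacement of a radioligand from HEK293-derived receptor protein. Bound counts read by filter scintillation at 1.5 hours, DMSO as baseline.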

[17] = target: rat Catechol-O-Methyl Transferase (COMT), Comt (gene 24267) (UniProt P22734); experiment: NVS_ENZ_rCOMT: NovaScreen (NVS) Enzymatic Assay for rat Catechol-O-Methyl Transferase (COMT) (AID 2283235)
Procedure, shortened: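 Rat dorsal striatum extract served as COMT source; product quantified by HPLC/spectrophotometry, read at 0 h after dosing. Primary single-concentration screen at 25 uM, followed by concentration series to a 50 uM maximum.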

[18] = tested on: bovine Histamine 1 Receptor (H1), gene 281231; experiment: NVS_GPCR_bH1: NovaScreen (NVS) G Protein-Coupled Receptor Assay for bovine Histamine 1 Receptor (H1) (AID 2283246)
Procedure, shortened: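 Hits from a 25 uM duplicate primary screen were retested in concentration series (top 50 uM); binding measured as scintillation-counted displacement of radioligand from bovine cerebellar membranes after 1 h, normalised to DMSO.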

[19] = target: human Serotonin, 5-Hydroxytryptamine Receptor 2A (5HT2A), HTR2A (gene 3356) (UniProt P28223); experiment: NVS_GPCR_h5HT2A: NovaScreen (NVS) G Protein-Coupled Receptor Assay for human Serotonin, 5-Hydroxytryptamine Receptor 2A (5HT2A) (AID 2283249)
Procedure, shortened: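 Radioligand displacement on human cortex tissue extract, counted by filtration and scintillation 1.5 h post-dosing. Initial single-concentration screen at 25 uM in duplicate, concentration series in follow-up; DMSO as baseline.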

Chain of human Vascular Endothelial Growth Factor Receptor 3 (VEGFR3), FLT4 (gene 2324) (P35916 whole entry, looked up): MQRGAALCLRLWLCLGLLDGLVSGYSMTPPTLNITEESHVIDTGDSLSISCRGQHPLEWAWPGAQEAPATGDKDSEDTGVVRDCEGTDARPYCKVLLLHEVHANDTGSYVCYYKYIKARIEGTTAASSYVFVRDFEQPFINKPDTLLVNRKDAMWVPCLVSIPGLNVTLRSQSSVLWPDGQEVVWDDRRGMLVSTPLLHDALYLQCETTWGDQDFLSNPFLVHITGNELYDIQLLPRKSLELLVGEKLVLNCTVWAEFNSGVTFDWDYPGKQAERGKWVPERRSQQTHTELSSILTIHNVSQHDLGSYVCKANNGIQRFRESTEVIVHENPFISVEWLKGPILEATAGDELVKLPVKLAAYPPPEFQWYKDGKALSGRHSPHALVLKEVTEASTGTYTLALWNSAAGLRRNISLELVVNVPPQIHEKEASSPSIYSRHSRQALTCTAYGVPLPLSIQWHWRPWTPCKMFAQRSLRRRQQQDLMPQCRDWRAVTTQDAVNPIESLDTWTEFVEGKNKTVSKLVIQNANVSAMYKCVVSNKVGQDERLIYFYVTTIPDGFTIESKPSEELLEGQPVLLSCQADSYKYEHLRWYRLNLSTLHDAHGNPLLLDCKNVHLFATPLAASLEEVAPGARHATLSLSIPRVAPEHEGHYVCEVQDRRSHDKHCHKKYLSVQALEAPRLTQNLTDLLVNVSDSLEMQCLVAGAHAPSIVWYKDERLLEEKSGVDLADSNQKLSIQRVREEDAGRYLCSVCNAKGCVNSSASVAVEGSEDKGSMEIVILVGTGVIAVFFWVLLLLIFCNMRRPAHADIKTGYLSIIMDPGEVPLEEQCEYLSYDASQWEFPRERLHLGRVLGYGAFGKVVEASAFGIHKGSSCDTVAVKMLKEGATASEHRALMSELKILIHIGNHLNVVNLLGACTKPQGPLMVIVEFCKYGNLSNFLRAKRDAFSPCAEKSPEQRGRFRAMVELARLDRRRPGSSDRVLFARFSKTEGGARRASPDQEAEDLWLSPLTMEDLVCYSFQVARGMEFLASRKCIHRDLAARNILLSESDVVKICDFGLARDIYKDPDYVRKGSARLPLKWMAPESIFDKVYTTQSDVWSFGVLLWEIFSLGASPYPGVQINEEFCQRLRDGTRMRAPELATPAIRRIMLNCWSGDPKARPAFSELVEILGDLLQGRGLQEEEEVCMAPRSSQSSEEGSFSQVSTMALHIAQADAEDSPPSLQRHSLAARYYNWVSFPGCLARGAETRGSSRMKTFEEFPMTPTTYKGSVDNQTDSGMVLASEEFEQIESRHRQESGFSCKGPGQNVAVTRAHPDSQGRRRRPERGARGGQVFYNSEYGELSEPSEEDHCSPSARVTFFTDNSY
Chain of human Serotonin, 5-Hydroxytryptamine Receptor 7 (5HT7), HTR7 (gene 3363) (P34969 whole entry, looked up): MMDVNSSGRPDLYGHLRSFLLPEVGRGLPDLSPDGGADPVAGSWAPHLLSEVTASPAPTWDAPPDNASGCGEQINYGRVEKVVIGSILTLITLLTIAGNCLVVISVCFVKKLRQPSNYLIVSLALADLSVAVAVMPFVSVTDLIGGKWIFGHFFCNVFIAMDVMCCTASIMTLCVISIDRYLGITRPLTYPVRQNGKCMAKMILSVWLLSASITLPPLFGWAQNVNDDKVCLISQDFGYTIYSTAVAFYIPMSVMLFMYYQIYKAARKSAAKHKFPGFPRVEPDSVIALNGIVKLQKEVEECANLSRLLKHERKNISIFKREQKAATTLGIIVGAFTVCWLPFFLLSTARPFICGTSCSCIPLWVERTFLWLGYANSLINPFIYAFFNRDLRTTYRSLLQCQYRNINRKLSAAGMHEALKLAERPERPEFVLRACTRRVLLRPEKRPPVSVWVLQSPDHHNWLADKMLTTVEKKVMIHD
Chain of human Serotonin, 5-Hydroxytryptamine Receptor 6 (5HT6), HTR6 (gene 3362) (P50406 whole entry, looked up): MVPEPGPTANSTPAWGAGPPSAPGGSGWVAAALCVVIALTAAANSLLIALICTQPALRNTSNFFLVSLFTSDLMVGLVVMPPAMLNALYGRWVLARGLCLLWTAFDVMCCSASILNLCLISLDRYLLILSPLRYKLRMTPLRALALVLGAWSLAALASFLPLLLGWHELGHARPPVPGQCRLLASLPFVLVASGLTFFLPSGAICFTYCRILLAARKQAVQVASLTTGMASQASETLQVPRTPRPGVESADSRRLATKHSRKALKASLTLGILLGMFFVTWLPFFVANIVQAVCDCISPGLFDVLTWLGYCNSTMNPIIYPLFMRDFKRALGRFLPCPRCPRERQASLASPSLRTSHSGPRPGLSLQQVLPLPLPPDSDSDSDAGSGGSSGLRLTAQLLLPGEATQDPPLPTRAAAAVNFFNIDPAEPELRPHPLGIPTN
Chain of sheep Cyclooxygenase-1 (Cox1), PTGS1 (gene 443551) (P05979 whole entry, looked up): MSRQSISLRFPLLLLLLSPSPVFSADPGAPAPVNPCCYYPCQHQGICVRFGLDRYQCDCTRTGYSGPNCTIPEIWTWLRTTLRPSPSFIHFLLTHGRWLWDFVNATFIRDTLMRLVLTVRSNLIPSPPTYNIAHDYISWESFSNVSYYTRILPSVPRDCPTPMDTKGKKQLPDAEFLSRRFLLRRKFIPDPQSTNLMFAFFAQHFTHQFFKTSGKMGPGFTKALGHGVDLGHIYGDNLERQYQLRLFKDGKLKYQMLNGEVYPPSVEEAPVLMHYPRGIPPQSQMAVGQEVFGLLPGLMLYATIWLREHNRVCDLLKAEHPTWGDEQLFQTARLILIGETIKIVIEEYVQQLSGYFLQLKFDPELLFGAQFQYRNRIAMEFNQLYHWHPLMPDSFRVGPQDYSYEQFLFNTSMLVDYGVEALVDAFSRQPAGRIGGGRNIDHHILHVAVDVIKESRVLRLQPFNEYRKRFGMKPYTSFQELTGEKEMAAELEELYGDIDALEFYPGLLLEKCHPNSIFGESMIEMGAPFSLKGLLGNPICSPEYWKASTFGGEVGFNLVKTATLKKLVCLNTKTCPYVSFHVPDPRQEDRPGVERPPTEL
Chain of guinea pig Opioid, Kappa 1 Receptor (OpiateK), OPRK1 (gene 100135587) (P41144 whole entry, looked up): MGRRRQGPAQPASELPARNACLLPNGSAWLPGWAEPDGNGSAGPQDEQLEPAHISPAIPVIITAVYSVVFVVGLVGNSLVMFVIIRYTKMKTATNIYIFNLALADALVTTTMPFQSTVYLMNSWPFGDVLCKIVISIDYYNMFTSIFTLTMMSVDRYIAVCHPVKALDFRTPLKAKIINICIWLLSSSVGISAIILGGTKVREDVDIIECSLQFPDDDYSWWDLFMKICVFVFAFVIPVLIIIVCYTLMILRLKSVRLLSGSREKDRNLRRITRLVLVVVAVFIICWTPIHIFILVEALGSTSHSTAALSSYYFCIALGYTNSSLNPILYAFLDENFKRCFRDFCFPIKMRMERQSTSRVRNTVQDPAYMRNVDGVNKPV
Chain of guinea pig Leukotriene D4 Receptor (LTD4), CYSLTR1 (gene 100135514) (Q2NNR5 whole entry, looked up): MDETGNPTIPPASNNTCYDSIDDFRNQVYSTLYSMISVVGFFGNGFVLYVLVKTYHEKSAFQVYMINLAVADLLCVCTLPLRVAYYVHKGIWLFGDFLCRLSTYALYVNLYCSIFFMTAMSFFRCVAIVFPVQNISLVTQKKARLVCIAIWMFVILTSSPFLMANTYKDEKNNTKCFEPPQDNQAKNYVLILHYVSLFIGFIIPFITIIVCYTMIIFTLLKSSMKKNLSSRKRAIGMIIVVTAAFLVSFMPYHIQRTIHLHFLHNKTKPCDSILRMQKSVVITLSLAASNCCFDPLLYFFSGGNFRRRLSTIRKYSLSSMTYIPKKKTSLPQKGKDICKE
Chain of human Vascular Endothelial Growth Factor Receptor 2 (VEGFR2), KDR (gene 3791) (P35968 whole entry, looked up): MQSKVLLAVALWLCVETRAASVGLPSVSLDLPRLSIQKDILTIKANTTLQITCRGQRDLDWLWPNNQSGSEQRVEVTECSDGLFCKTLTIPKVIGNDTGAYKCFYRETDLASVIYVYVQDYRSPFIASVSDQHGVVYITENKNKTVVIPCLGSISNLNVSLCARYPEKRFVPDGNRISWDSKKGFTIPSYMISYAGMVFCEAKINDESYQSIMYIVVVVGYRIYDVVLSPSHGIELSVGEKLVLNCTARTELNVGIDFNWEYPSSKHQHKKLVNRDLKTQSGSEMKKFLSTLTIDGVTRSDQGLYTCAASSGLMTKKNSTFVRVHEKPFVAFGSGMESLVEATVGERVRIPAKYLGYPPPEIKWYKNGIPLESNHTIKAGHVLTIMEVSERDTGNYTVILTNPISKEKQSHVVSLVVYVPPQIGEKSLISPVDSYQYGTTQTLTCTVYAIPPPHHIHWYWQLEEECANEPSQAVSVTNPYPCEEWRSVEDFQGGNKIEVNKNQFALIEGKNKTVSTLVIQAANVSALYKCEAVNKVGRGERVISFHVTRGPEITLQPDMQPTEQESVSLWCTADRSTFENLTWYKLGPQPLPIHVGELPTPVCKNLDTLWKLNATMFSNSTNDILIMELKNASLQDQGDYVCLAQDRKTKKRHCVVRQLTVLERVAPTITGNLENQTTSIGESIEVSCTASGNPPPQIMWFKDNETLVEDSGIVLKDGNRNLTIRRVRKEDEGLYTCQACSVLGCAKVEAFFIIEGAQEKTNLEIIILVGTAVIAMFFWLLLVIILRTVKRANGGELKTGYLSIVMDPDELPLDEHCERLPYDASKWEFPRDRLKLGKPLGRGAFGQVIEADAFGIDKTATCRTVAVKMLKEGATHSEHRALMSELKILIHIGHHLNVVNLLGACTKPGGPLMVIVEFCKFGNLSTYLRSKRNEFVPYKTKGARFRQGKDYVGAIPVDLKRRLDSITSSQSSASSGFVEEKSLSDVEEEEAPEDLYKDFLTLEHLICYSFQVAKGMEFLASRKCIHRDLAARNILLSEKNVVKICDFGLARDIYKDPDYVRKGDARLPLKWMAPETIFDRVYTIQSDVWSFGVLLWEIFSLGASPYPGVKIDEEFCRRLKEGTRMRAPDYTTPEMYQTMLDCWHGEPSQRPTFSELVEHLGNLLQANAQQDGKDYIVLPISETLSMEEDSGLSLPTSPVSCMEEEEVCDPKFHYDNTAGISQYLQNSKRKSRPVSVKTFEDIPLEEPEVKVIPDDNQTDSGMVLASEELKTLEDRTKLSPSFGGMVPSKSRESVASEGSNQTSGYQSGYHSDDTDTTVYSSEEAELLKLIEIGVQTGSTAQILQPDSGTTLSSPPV

For `Cc1ncc([C@@H](CCCCCCc2ccc3c(n2)NCCC3)CC(=O)O)cn1`, the outcome [1] was “inactive”, the outcome [2] was “inactive” and the AC50 [3] was 29 µM (active).

For `CCN(CC)C(=S)SSC(=S)N(CC)CC`, the outcome [1] was “inactive”, the outcome [2] was “inactive” and the outcome [4] was “inactive”. The AC50 [5] was 1.24 µM (active), the outcome [6] was “inactive” and the AC50 [7] was 8.33 µM (active). The AC50 [8] was 13.5 µM (active).

With `CCCC(CCC)C(=O)O` the outcome [1] was “inactive” and the outcome [9] was “inactive”.

In the case of `CCCOc1ccc(S(=O)(=O)N2CCN(CC)CC2)cc1-c1nc2c(CC)n(Cc3ccccn3)nc2c(=O)[nH]1`, the outcome [4] is reported as “inactive” and the outcome [6] is reported as “inactive”.

For `CCCCCCCCCCCCCCCCOS(=O)(=O)O`, the AC50 [5] was 4.26 µM (active), the AC50 [10] was 20.6 µM (active) and the AC50 [8] was 15.6 µM (active).

For `COS(C)(=O)=O`, the outcome [11] was “inactive”.

With `O=C(O)c1cccc(C[C@@H]2COc3ccc(OCc4nc5cc(F)ccc5s4)cc3[C@@H]2O)c1` the outcome [12] was “inactive”.

In the case of `O=C1CN(N=Cc2ccc([N+](=O)[O-])o2)C(=O)N1`, the outcome [12] is reported as “inactive” and the outcome [13] is reported as “inactive”.

In the case of `Cc1nccn1-c1ccc(Sc2cccc(C3(C(N)=O)CCOCC3)c2)cc1`, the AC50 [14] is reported as 8.42 µM (active), the AC50 [15] is reported as 25 µM (active) and the AC50 [6] is reported as 2.06 µM (active). For the same compound, the AC50 [16] was 4.51 µM (active).

In the case of `Cc1nc(-c2ccccn2)ncc1C(=O)Nn1cc(C)c2cc(F)ccc21`, the outcome [2] is reported as “inactive” and the outcome [13] is reported as “inactive”.

With `CCc1ccc(O)c(C(C)(C)C)c1` the outcome [16] was “inactive”.

With `CC[C@H](C)C(=O)O[C@H]1C[C@H](O)C=C2C=C[C@H](C)[C@H](CC[C@@H](O)C[C@@H](O)CC(=O)O)[C@H]21` the outcome [1] was “inactive”, the outcome [2] was “inactive” and the AC50 [3] was 4.48 µM (active). For the same compound, the outcome [17] was “inactive”, the outcome [13] was “inactive” and the AC50 [14] was 0.328 µM (active).

With `COc1cc(C(C)C)c2c(c1)S(=O)(=O)N(COc1cc(=O)n3cccc(OCCN4CCCCC4)c3n1)C2=O` the outcome [3] was “inactive”, the outcome [9] was “inactive” and the AC50 [15] was 2.22 µM (active). For the same compound, the AC50 [6] was 5.55 µM (active) and the AC50 [7] was 2.55 µM (active).

For `COCc1nnc(-c2ccc[n+]([O-])c2)n1-c1c(Cl)c(Cl)cc2[nH]c(=O)c(=O)[nH]c12`, the outcome [14] was “inactive”, the outcome [5] was “inactive” and the outcome [7] was “inactive”. For the same compound, the outcome [16] was “inactive”.

In the case of `O=C(O)c1cccc(C(=O)O)c1`, the outcome [13] is reported as “inactive”.

For `CCCCCCCCCC`, the outcome [18] was “inactive”, the outcome [19] was “inactive” and the outcome [15] was “inactive”. For the same compound, the outcome [10] was “inactive”, the outcome [7] was “inactive” and the outcome [8] was “inactive”. The outcome [16] was “inactive”.
